Screen size: about 300,000 compounds; about 37,000 (12%) were called active. The full list was thinned out, with actives kept by preference. Values without a mark were called inactive. Cut-off read from the data, not from the text of the source: active = max response mostly above about 13% (no sharp cut-off); inactive = mostly below about 14%.
assay: Cycloheximide Counterscreen for Small Molecule Inhibitors of Shiga Toxin; conditions: cell reporter, cycloheximide protein synthesis inhibition counterscreen; active compounds read high; note: read at 38.3 µM for the half of the compounds with a filed dose; 0% is about no effect

Which max response does the source give for `COc1ccc(N/N=C2/CCCCC2=O)cc1` here?
The max response was 29.4%.

Which max response does the source give for `CSc1ccc(/C=C/C(=O)NC23CC4CC(CC(C4)C2)C3)cc1` here?
Its max response is 49.9% (active).

Which max response does the source give for `CCOc1ccc(N(CC)S(=O)(=O)c2cccc3nsnc23)cc1` here?
The max response was -1.34%.

With `COC(=O)c1ccccc1SC1CC(=O)N(c2cccc(C)c2)C1=O` (stereo unspecified) as the compound, how does the max response read?
The max response was -2.47%.

With `CCCC(=O)n1nc(-c2ccccc2)nc1N` as the compound, how does the max response read?
Its max response is -1.34%.

For `COC(C(=O)Nc1ccc(C(C)=O)cc1)c1ccccc1` (stereo unspecified), which max response is on record?
The max response was -2.94%.

Which max response does the source give for `NS(=O)(=O)c1cc(C(=O)NCCOc2ccccc2)c(Cl)cc1Cl` here?
The max response was -1.96%.

Which max response does the source give for `O=C(Nc1ccc2nc3n(c(=O)c2c1)CCCCC3)c1ccccc1Cl` here?
Its max response is 23% (active).

For `Cc1ccccc1Nc1c([N+](=O)[O-])ccc2nonc12`, which max response is on record?
Its max response is 0.319%.

With `OC(c1nc2ccccc2[nH]1)C(O)C(O)C(O)c1nc2ccccc2[nH]1` (stereo unspecified) as the compound, how does the max response read?
The max response was -2.45%.

With `CCN(C(=O)CSc1ncn[nH]1)c1cccc2ccccc12` as the compound, how does the max response read?
The max response was 4.43%.

For `O=C(Nc1ccccc1C(=O)N1CCCCC1)c1ccco1`, which max response is on record?
Its max response is -0.706%.

With `CCn1c(CC(=O)Nc2ccccc2)nnc1SCC(=O)N1CCOCC1` as the compound, how does the max response read?
The max response was -2.97%.

With `O=C(Nc1ccc(OCC(=O)N2CCOCC2)cc1)c1cc(F)c(F)cc1Cl` as the compound, how does the max response read?
The max response was 2.51%.

For `COC(=O)C(C)n1cnc2c(nnn2-c2cccc(Cl)c2)c1=O` (stereo unspecified), which max response is on record?
Its max response is -1.58%.

Which max response does the source give for `CCn1c(/C=N/NC(=O)c2ccc(OC)cc2)nc2ccccc21` here?
Its max response is -2.39%.

With `CCC1CCCCN1CCCNC(=O)c1cc2c(Cl)nc3ccccc3c2s1` (stereo unspecified) as the compound, how does the max response read?
Its max response is -11.5%.

With `COC(=O)c1cc(C(=O)NC(C)C2CC3CCC2C3)cc([N+](=O)[O-])c1` (stereo unspecified) as the compound, how does the max response read?
Its max response is -12.3%.

Which max response does the source give for `Cn1c(N)c(C(=O)COC(=O)c2cnc(Cl)c(Cl)c2)c(=O)n(C)c1=O` here?
The max response was -2.82%.

Which max response does the source give for `C[C@H](NC(=O)NCCc1ccccc1)C(=O)O` here?
The max response was -6.82%.

With `CCOC(=O)C1(Cc2ccccc2C)CCCN(C(=O)CCc2c(C)noc2C)C1` (stereo unspecified) as the compound, how does the max response read?
Its max response is 9.83%.

Which max response does the source give for `O=C(NCCOc1ccccc1)c1ccccc1` here?
The max response was 68.1% (active).

With `Cc1cc(N2CCCC2)n2nc(C)c(-c3ccccc3)c2n1` as the compound, how does the max response read?
The max response was 6.19%.

Which max response does the source give for `Cc1cc[n+](-c2[nH]c(=O)sc2/C=N/NC(=O)c2ccccc2[O-])cc1C` here?
The max response was 1.3%.

With `CC(Sc1nnc(-c2ccccc2F)n1C1CC1)C(N)=O` (stereo unspecified) as the compound, how does the max response read?
The max response was -2.7%.

Which max response does the source give for `COC(=O)c1c(NC(C)=O)sc(C(=O)Nc2ccccc2OC)c1C` here?
The max response was -2%.

For `COc1ccc(NC(=O)C2=CC(c3ccc(OC)c(OC)c3)=NS(=O)(=O)N2C)cc1`, which max response is on record?
Its max response is -6.05%.

For `COC(=O)c1ccc(/C=N/N2C(C)CCCC2C)cc1` (stereo unspecified), which max response is on record?
The max response was 32.3% (active).

For `CCCC(C(=O)n1nc(C)cc1C)C(NS(=O)(=O)c1ccc(C)cc1)c1ccccc1` (stereo unspecified), which max response is on record?
Its max response is 8.08%.

Which max response does the source give for `O=C(/C=C/c1ccc2c(c1)OCO2)NCc1ccc(F)cc1` here?
The max response was 9.99%.

Which max response does the source give for `CCN(CC)C(=O)C(=O)c1cn(CC(=O)NCc2ccc3c(c2)OCO3)c2ccccc12` here?
Its max response is -2.04%.

With `CCOC(=O)C1C(c2ccc(OC)c(OC)c2)c2c([nH][nH]c2=O)CC1(C)O` (stereo unspecified) as the compound, how does the max response read?
The max response was -1.55%.

With `COCC1CCCN(C(=O)c2ccc3oc(C(C)C)nc3c2)C1` (stereo unspecified) as the compound, how does the max response read?
Its max response is 12.4%.

For `Cc1ccc(/C=N/NC(=O)C2=NNC(c3ccccc3)(c3ccccc3)C2)c(O)c1`, which max response is on record?
Its max response is 9.49%.

For `NC(=O)c1ccccc1N=Cc1ccc2ccccc2c1`, which max response is on record?
The max response was 38.3% (active).

Which max response does the source give for `Cc1cc(NC(=O)CSc2nc(C(C)C)nc3sc4c(c23)CCC(C)C4)no1` (stereo unspecified) here?
Its max response is -1.25%.

For `CCOc1ccc(NS(=O)(=O)c2cc(C)c(C)cc2C)cc1`, which max response is on record?
The max response was 0.868%.

For `CCOC(=O)c1sc(NC(=O)c2sc(C)nc2C)nc1C`, which max response is on record?
The max response was 10.2%.

For `COC(=O)CN1C(=O)[C@H]2[C@@H](/C=C/c3ccccc3)N3C(=O)CN(Cc4ccccc4)C(=O)[C@@]3(Cc3ccccc3)[C@H]2C1=O`, which max response is on record?
The max response was -3.52%.

Which max response does the source give for `Cc1cc2ncn(CCCCOc3ccccc3)c2cc1C` here?
Its max response is -2.02%.

Which max response does the source give for `CN(C(=O)COc1ccccc1)c1nnc(-c2ccncc2)s1` here?
The max response was -3.07%.

Which max response does the source give for `CC1CCCC(NC(=O)c2cccc(N3CCCC3=O)c2)C1C` (stereo unspecified) here?
The max response was 44.4% (active).

With `Cc1ccc(C(CNC(=O)Nc2ccccc2)N2CCN(C)CC2)cc1` (stereo unspecified) as the compound, how does the max response read?
Its max response is -1.45%.

For `Fc1ccc(-c2ccc(NCCN3CCOCC3)nn2)cc1`, which max response is on record?
The max response was 34.4% (active).

With `CCc1nc(SCC(=O)NNC(=O)c2ccc(C)cc2)c2ccccc2n1` as the compound, how does the max response read?
Its max response is -3.44%.

Which max response does the source give for `COCCN(CCOC)S(=O)(=O)c1ccc(/C(O)=C(\C#N)c2nc3ccccc3[nH]2)cc1` here?
The max response was 12.2% (active).

With `COc1ccc(C23NCCN2C(=O)c2ccccc23)cc1` (stereo unspecified) as the compound, how does the max response read?
Its max response is -7.41%.

Which max response does the source give for `COc1ccc(OCC(=O)N2CCOCC2)cc1` here?
The max response was 9.77%.

For `CCOC(=O)CSc1nnc(-c2ccco2)n1C`, which max response is on record?
The max response was -2.04%.

With `O=C(CN1C(=O)c2cccnc2Oc2ccc(Cl)cc21)Nc1ccc(F)cc1` as the compound, how does the max response read?
The max response was -3.07%.

For `Cn1c(CCNS(=O)(=O)c2ccc(F)cc2)nnc1SCc1cccnc1`, which max response is on record?
The max response was -3.41%.

Which max response does the source give for `COc1ccc(C(=O)Nc2ccc(NC(=O)C(C)C)nc2)cc1` here?
Its max response is 2.34%.

Which max response does the source give for `COc1ccccc1C1C(C(N)=O)=C(C)Nc2nc(CCCO)nn21` (stereo unspecified) here?
The max response was -5.85%.

Which max response does the source give for `O=C(CN1CCN(S(=O)(=O)c2ccc(Br)cc2)CC1)Nc1ccccc1C(=O)c1ccccc1` here?
Its max response is -0.92%.

With `CCNC(=S)NNC(=O)Cc1ccccc1` as the compound, how does the max response read?
The max response was -1.87%.

For `Clc1c(OCCCn2ccnc2)ccc2ccccc12`, which max response is on record?
The max response was 20.6% (active).

With `COc1cccc(OCc2nnc3n2N=C(c2ccccc2)C(CC(=O)O)S3)c1` (stereo unspecified) as the compound, how does the max response read?
The max response was 9.69%.

For `CC(NC(=O)c1ccc(N2CCNCC2)c([N+](=O)[O-])c1)C12CC3CC(CC(C3)C1)C2` (stereo unspecified), which max response is on record?
The max response was -1.62%.

Which max response does the source give for `COc1ccc(CNC(=O)C2CCN(C(=O)c3ccco3)CC2)cc1` here?
The max response was -5.74%.

For `CN(C)CCN=c1cc(-c2ccccc2)oc2ccc(Cl)cc12`, which max response is on record?
Its max response is 23.6% (active).

For `O=C(N/N=C/c1cc2c(cc1Br)OCO2)C1COc2ccccc2O1` (stereo unspecified), which max response is on record?
Its max response is 52.6% (active).

Source: PubChem BioAssay AID2314 (National Center for Advancing Translational Sciences (NCATS), 2010)
